{"source": "paper PMC10726135", "about": "“HNF4α isoforms regulate the circadian balance between carbohydrate and lipid metabolism in the liver”", "note": "The full ranking holds about 18,000 sequences; the median of “log2 normalized intensity” is about 0.39, and the highest 2% start at about 6.6. The sample holds the highest values, similar sequences and a random draw of the others, so the mix is not that of the screen."}
{"molecular_target": "T1, HNF4alpha2 (COS-7 nuclear extract) (Homo sapiens, UniProt P41235 1-474)", "T1 sequence": "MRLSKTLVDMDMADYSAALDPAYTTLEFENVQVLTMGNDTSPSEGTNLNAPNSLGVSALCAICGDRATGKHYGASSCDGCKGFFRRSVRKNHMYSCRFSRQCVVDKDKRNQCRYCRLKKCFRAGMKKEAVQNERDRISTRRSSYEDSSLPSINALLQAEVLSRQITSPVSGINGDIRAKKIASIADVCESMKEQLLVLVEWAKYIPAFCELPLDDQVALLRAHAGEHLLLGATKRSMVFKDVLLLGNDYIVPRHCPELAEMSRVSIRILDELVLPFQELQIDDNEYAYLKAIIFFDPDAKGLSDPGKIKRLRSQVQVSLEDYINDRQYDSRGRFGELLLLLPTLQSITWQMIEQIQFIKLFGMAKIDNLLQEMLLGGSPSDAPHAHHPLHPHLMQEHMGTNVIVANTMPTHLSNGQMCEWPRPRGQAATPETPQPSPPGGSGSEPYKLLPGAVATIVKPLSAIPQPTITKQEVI", "assay": "protein-binding microarray; COS-7 nuclear extract on double-stranded Agilent 4x180k PBM; binding buffer, salt, pH and temperature not given in the material; high values mean tight binding", "conditions": "chain copies: 2; label: 3' end of strand 1 on the slide; dsDNA, one strand shown", "method_in_brief": "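Binding signal was defined as the normalized, background-corrected gProcessedSignal reported by Agilent software. It came from nuclear extracts of COS-7 cells transiently transfected with a human HNF4α isoform expression vector, applied to a custom Agilent SurePrint G3 4x180k array. That array held ~44,000 test sequences in quadruplicate as double-stranded ~60-nt oligonucleotides, and bound HNF4α was imaged at 2-µm resolution on an Agilent G2565CA scanner.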", "units": {"binding signal": "log2 normalized intensity"}}
{"sequence": "CTGCCTTAGTCCCAGTATGGTCTCAGTAATGCCTAGGGAGATTAGAGTATCGGTCGA", "binding signal": -0.127}
{"sequence": "CCAAAGTCCAAAGTCCAGTCTTATCTGAGAGCCTAGGGAGATTAGAGTATCGGTCGA", "binding signal": 7.12}
{"sequence": "ACGTCAGAACTGTCCTTTAACCTCCCTGCAGCCTAGGGAGATTAGAGTATCGGTCGA", "binding signal": 1.99}
{"sequence": "AGGGGTTACTAGTGAGTTGGACTTTGGACCGCCTAGGGAGATTAGAGTATCGGTCGA", "binding signal": 11.6}
{"sequence": "GCTGGAACTCCTCCGGTCAAGATCAAGTGGGCCTAGGGAGATTAGAGTATCGGTCGA", "binding signal": 0.207}
{"sequence": "CTGATTTAGCTATTTGACCTTCGGCCTCAAGCCTAGGGAGATTAGAGTATCGGTCGA", "binding signal": 8.16}
{"sequence": "GCTGCCGCAGATCCCCGCTCCCCTCCCCCAGCCTAGGGAGATTAGAGTATCGGTCGA", "binding signal": 6.45}
{"sequence": "TCAGTCTGGTTGAGGCAAGCAAAAGCCAAGGCCTAGGGAGATTAGAGTATCGGTCGA", "binding signal": -0.985}
{"sequence": "CATACTTCTTCCTGTTTGACCTTCGAACCCGCCTAGGGAGATTAGAGTATCGGTCGA", "binding signal": 9.59}
{"sequence": "CAGTTATCAGACAGAGGAATTCAGCAGGATGCCTAGGGAGATTAGAGTATCGGTCGA", "binding signal": -0.611}
{"sequence": "ATTTCTGTTGTTGATTTAACATTTGTGATCGCCTAGGGAGATTAGAGTATCGGTCGA", "binding signal": 1.92}
{"sequence": "AGATGGTCTCAGGTGGAGATAAGGAATTTGGCCTAGGGAGATTAGAGTATCGGTCGA", "binding signal": -0.171}
{"sequence": "CTAAAAACATTGTGGAGCTCATGTAAGGTCGCCTAGGGAGATTAGAGTATCGGTCGA", "binding signal": 1.62}
{"sequence": "TTGTACTCAGTATGTGCTGACTGACTCCTGGCCTAGGGAGATTAGAGTATCGGTCGA", "binding signal": 0.992}
{"sequence": "TTAATGTGCTTGTCTGACTGCTGCCAAAGGGCCTAGGGAGATTAGAGTATCGGTCGA", "binding signal": -0.631}
{"sequence": "ATGACCTTTGACTGAGATGGGAGCAGTGCTGCCTAGGGAGATTAGAGTATCGGTCGA", "binding signal": 2.23}
{"sequence": "CCTCCTCTCTGGGTCAAAGGTCATCGCACCGCCTAGGGAGATTAGAGTATCGGTCGA", "binding signal": 7.54}
{"sequence": "TCTGACCTCTTTCAAGCCTGAACAAACATGGCCTAGGGAGATTAGAGTATCGGTCGA", "binding signal": 0.93}
{"sequence": "CTCTTCAGAATGGCCTGCCCATCCCCCCAAGCCTAGGGAGATTAGAGTATCGGTCGA", "binding signal": 5.18}
{"sequence": "AGAAAGACATGTTTCTAACTGCCCGCATTCGCCTAGGGAGATTAGAGTATCGGTCGA", "binding signal": 0.246}
{"sequence": "TGGACTTTGGAATTAAGGAGATTTGGCTTTGCCTAGGGAGATTAGAGTATCGGTCGA", "binding signal": 4.84}
{"sequence": "TGTAACTGTAACTATATTGACCACCTCCTCGCCTAGGGAGATTAGAGTATCGGTCGA", "binding signal": 1.76}
{"sequence": "AATTCTCATGGAGGACTTTGGCCTTTTGTGGCCTAGGGAGATTAGAGTATCGGTCGA", "binding signal": 5.77}
{"sequence": "TTGCCCTTCTTGGATGCCCTTCCCTAACCCGCCTAGGGAGATTAGAGTATCGGTCGA", "binding signal": 2.66}
{"sequence": "TTTGGAGTTTGACCTGGAGCCAGGGCCTTTGCCTAGGGAGATTAGAGTATCGGTCGA", "binding signal": 3.11}
{"sequence": "GGGGCAGGTAAGTACCAATATTTGTTAAGTGCCTAGGGAGATTAGAGTATCGGTCGA", "binding signal": 1.08}
{"sequence": "GAGGCCAGTTTGACCTTTGCATTCTTACCCGCCTAGGGAGATTAGAGTATCGGTCGA", "binding signal": 5.97}
{"sequence": "ATCTACCCTTGACAATTCCTATTCATTCCCGCCTAGGGAGATTAGAGTATCGGTCGA", "binding signal": -0.0843}
{"sequence": "AGGAATTCTGATCTTTGACCTCTCCAGGGTGCCTAGGGAGATTAGAGTATCGGTCGA", "binding signal": 5.99}
{"sequence": "CGACCCCTCGAGGCAACCTTTGACCTGGTAGCCTAGGGAGATTAGAGTATCGGTCGA", "binding signal": 7.48}
{"sequence": "CCTTATGACGGACAAAGGGCTCTCTCACCAGCCTAGGGAGATTAGAGTATCGGTCGA", "binding signal": -0.701}
{"sequence": "GGCCAGATAAAGCAGGTTGTACCTTGACCCGCCTAGGGAGATTAGAGTATCGGTCGA", "binding signal": 8.92}
{"sequence": "TGCACATTCCCTCCAGCAGGGGATGCCCTTGCCTAGGGAGATTAGAGTATCGGTCGA", "binding signal": 2.38}
{"sequence": "GGAATGAGCAGGAACCTTGTGGTGGTGAAAGCCTAGGGAGATTAGAGTATCGGTCGA", "binding signal": 1.01}
{"sequence": "CTTACTTGGCATCATCAAACAAGATTTATCGCCTAGGGAGATTAGAGTATCGGTCGA", "binding signal": -0.732}
{"sequence": "CCCCTCAGTTTTTCTCTTTTGACCTTTGGAGCCTAGGGAGATTAGAGTATCGGTCGA", "binding signal": 8.9}
{"sequence": "GGATCCCATTCATGTGGGTCAACAGACAAAGCCTAGGGAGATTAGAGTATCGGTCGA", "binding signal": 0.575}
{"sequence": "TTCCACCTGGAATGCACTTGTTCCGGATAGGCCTAGGGAGATTAGAGTATCGGTCGA", "binding signal": 1.11}
{"sequence": "CTCTCGTCACCTCCACCCACCCGTGCATCAGCCTAGGGAGATTAGAGTATCGGTCGA", "binding signal": 4.68}
{"sequence": "AATGATGATGACTTTTGACCCCAGGGGAAAGCCTAGGGAGATTAGAGTATCGGTCGA", "binding signal": 5.51}
{"sequence": "GCCTGCCCCTCTGACCTCTCCTCCTACCTTGCCTAGGGAGATTAGAGTATCGGTCGA", "binding signal": 3.24}
{"sequence": "GGTGAGGGTGAGGGTGAGGGTTAGGGGTTAGCCTAGGGAGATTAGAGTATCGGTCGA", "binding signal": -0.0851}
{"sequence": "CGAGCATGGCCGCTCCGCGAGGTGAGCCATGCCTAGGGAGATTAGAGTATCGGTCGA", "binding signal": 0.717}
{"sequence": "AGGTACAAACATACTTAGGATTTTTGTGCCGCCTAGGGAGATTAGAGTATCGGTCGA", "binding signal": 0.442}
